Screening data as filed in PubChem BioAssay.
In the library only some 2.8% were active in any assay of this set; here they are far more common.
EBV LMP1 NFkB = Epstein-Barr LMP1 NF-kappaB reporter inhibition | hit rate 0.69% among 350,000 | AID 504558 | LMP1-induced NF-kappaB luciferase reporter cells, luminescence | inhibition, % at 12.5 µM; in the data active means inhibition above about 41%; inconclusive means no clear call, values can overlap the other calls;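 further: 0% = neutral control wells and 100% = reference inhibitor control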
Peg3 promoter = Peg3 promoter activity inhibition; hit rate 1.7% among 360,000; HeLa PEG-Prom luciferase reporter, luminescence, overnight; AID 588405; inhibition, % at 20 µM;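 active means inhibition of at least 50% at 20 µM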
Shn3 inh set2 = inhibitors of Schnurri-3 3'UTR reporter in osteoblasts. Clone20 osteoblast Shn3 3'UTR firefly luciferase, 24 h. AID 588674. inhibition, % at 12.5 µM. hit rate 0.52% among 360,000;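 active means mean inhibition of at least 75% with every replicate also reaching 75%; inconclusive means mean inhibition at least 75% but some replicate below; inactive means mean inhibition below 75%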;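 further: 0% = median of neutral control wells and 100% = pilot-screen positive control compound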
MITF TRPM1 inh = MITF TRPM1 promoter inhibition in SK-MEL-5 cells; inhibition, % at 12.5 µM; SK-MEL-5 TRPM1 promoter luciferase, 24 h; hit rate 0.83% among 330,000;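 active means mean inhibition across replicates of 60% or more, whatever share of single replicates reaches that level; inconclusive means some that reach 60%, reason not given; inactive means mean inhibition across replicates below 60%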
PAX8 reporter = PAX8 transcriptional activity inhibition; RMG-I TPO-luciferase reporter, SteadyGlo, 24 h; inhibition, % at 12.6 µM; hit rate 1.2% among 360,000; AID 652154;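 active means mean replicate inhibition at least 60% with every replicate also reaching 60%; inconclusive means only one of the two criteria is met; inactive means mean below 60% and not all replicates reaching 60%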;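 further: luciferase light reporting Pax8 driven TPO promoter activity; plate controls were median of neutral control wells for no effect and mitoxantrone controls for full effect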
HIF-2a inh = blocks HIF-2a reporter activity; 786-0 RCC cells HIF-2a reporter, luciferase luminescence, overnight; inhibition, % at 18.8 µM; hit rate 0.72% among 360,000; AID 624352;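 active means inhibition of the luminescence signal of 40% or more relative to plate controls, in a single-dose primary screen at 18.75 µM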
Active calls of the source: *; ! = not confirmed by another sample.

Results for C[C@@H]1CN([C@@H](C)CO)C(=O)CCCn2cc(nn2)CO[C@@H]1CN(C)S(=O)(=O)c1ccc(-c2ccccc2)cc1 ?
PAX8 reporter: 5

How did Brc1ccccc1CN1CCN(Cc2c[nH]c3ccccc23)CC1 do in these assays?
PAX8 reporter: 63*

How did COc1ccc(NS(=O)(=O)c2cc(NC(=O)c3ccc(F)cc3)ccc2OC)cc1 do in these assays?
EBV LMP1 NFkB: -5; Peg3 promoter: 23; Shn3 inh set2: 20; MITF TRPM1 inh: 21; PAX8 reporter: 7; HIF-2a inh: 17

What do the screens show for `COc1ccc(NC(=O)Nc2ccc3c(c2)[C@H]2C[C@H](CC(=O)N4CCOCC4)O[C@H](CO)[C@H]2O3)cc1`?
PAX8 reporter: -1

What do the screens show for `C[C@@H]1CCCCO[C@@H](CN(C)Cc2ccc(C(F)(F)F)cc2)[C@@H](C)CN([C@H](C)CO)C(=O)c2cc(NC(=O)Cc3ccccc3)ccc2O1`?
PAX8 reporter: 7

What do the screens show for `CC(C)C1CC(CCNCc2ccc(N(C)C)cc2)(c2ccccc2)CCO1` (centres undefined)?
EBV LMP1 NFkB: 5; Peg3 promoter: 59*; Shn3 inh set2: 1; MITF TRPM1 inh: 73*; PAX8 reporter: 29; HIF-2a inh: 0

What do the screens show for `O=[N+]([O-])c1c(Nc2ccccn2)cc(Cl)c2nonc12`?
EBV LMP1 NFkB: 54*; Peg3 promoter: 108*; Shn3 inh set2: 95*; MITF TRPM1 inh: 76*; PAX8 reporter: 27; HIF-2a inh: 96*

Results for COc1cccc(/C=C2\SC(=S)N(CCCC(=O)N3CCCC3)C2=O)c1 ?
EBV LMP1 NFkB: -9; Peg3 promoter: 5; Shn3 inh set2: -48; MITF TRPM1 inh: 8; PAX8 reporter: 36; HIF-2a inh: 17

What do the screens show for `C[C@@H]1CN([C@H](C)CO)C(=O)c2ccccc2-c2ccccc2CO[C@@H]1CN(C)Cc1ccccc1C(F)(F)F`?
PAX8 reporter: 75*

Results for C[C@@H]1CN([C@@H](C)CO)C(=O)c2cc(NC(=O)Nc3ccccc3)ccc2O[C@@H](C)CCCCO[C@H]1CN(C)Cc1ccc(Cl)c(Cl)c1 ?
PAX8 reporter: 81*

What do the screens show for `CCn1cc(C(=O)NCc2ccc3c(c2)OCO3)c(=O)c2cc(F)c(N3CCN(C(=O)c4ccco4)CC3)cc21`?
EBV LMP1 NFkB: 21; Peg3 promoter: 51*; Shn3 inh set2: 51; MITF TRPM1 inh: 16; HIF-2a inh: 23

How did O=C(COC(=O)c1cc([N+](=O)[O-])ccc1N1CCOCC1)Nc1ccc(Cl)cc1 do in these assays?
EBV LMP1 NFkB: 14; Peg3 promoter: 31; Shn3 inh set2: 16; MITF TRPM1 inh: 2; PAX8 reporter: 18; HIF-2a inh: 16

Results for COc1ccc2nc(/C(C#N)=C\c3ccc(Oc4ccc([N+](=O)[O-])cn4)cc3)[nH]c2c1 ?
EBV LMP1 NFkB: 3; Peg3 promoter: 81*; Shn3 inh set2: 25; MITF TRPM1 inh: -9; PAX8 reporter: 2; HIF-2a inh: -7

Results for COc1ccc(CN2CCC(C(=O)NC(C)c3cccc4ccccc34)CC2)cc1 (centres undefined) ?
Peg3 promoter: -9; Shn3 inh set2: -17; HIF-2a inh: 2

What do the screens show for `O=C(Oc1ccc(NC2=C(Cl)C(=O)c3ccccc3C2=O)cc1)c1ccc([N+](=O)[O-])cc1`?
EBV LMP1 NFkB: 19; Peg3 promoter: 99*; Shn3 inh set2: 6; MITF TRPM1 inh: 82*; HIF-2a inh: 13

What do the screens show for `CCOC(=O)c1sc(NC(=O)CN2CCCC2)c(C(=O)OCC)c1C`?
EBV LMP1 NFkB: -16; Peg3 promoter: 0; Shn3 inh set2: 28; MITF TRPM1 inh: 7; HIF-2a inh: -9

How did Cc1ccc(/C=C2\C(=O)ON=C2c2ccccc2)o1 do in these assays?
EBV LMP1 NFkB: -19; Peg3 promoter: 8; Shn3 inh set2: -6; MITF TRPM1 inh: -1; PAX8 reporter: 1; HIF-2a inh: 6

What do the screens show for `CC1=NN(C(C#N)c2c(C)nn(Cc3ccccc3)c2C)C(C)(C)C1` (centres undefined)?
EBV LMP1 NFkB: 57*; Peg3 promoter: -1; Shn3 inh set2: -3; MITF TRPM1 inh: 2; PAX8 reporter: 15; HIF-2a inh: 13

What do the screens show for `CC1(C)CCN2CCC(C)(C)c3c(O)ccc1c32`?
EBV LMP1 NFkB: 19; Peg3 promoter: 48; Shn3 inh set2: 58; MITF TRPM1 inh: 64*; PAX8 reporter: 84*; HIF-2a inh: 15

What do the screens show for `CCCCCCC#Cc1ccc2c(c1)COc1c3ccccc3nn1-2`?
EBV LMP1 NFkB: -21; Peg3 promoter: -246; Shn3 inh set2: 90*; MITF TRPM1 inh: -7; PAX8 reporter: -216; HIF-2a inh: -231

What do the screens show for `C=CCN1CCN(C(CC(C)C)c2nnnn2CCOC)CC1` (centres undefined)?
EBV LMP1 NFkB: 49*; Peg3 promoter: 2; Shn3 inh set2: 2; MITF TRPM1 inh: 2; HIF-2a inh: 13

What do the screens show for `C[C@@H]1CN([C@@H](C)CO)C(=O)c2cccc(NC(=O)c3ccc(-c4nccs4)cc3)c2O[C@H]1CN(C)CC1CCCCC1`?
PAX8 reporter: -26

Results for COc1ccc(C(=O)Nn2c(SCC(=O)NC3CCCCC3)nc3ccccc3c2=O)cc1 ?
EBV LMP1 NFkB: 55*; Peg3 promoter: 27; Shn3 inh set2: 15; MITF TRPM1 inh: 25; PAX8 reporter: -11; HIF-2a inh: 36

Results for CC(C)=CCC/C(C)=C/CNC(=O)C[C@H]1C[C@H](C(=O)N2CCOCC2)[C@@]2(C)c3[nH]c4ccc(Cl)cc4c3CCN2C1=O ?
EBV LMP1 NFkB: 1; Peg3 promoter: 56*; Shn3 inh set2: 40; MITF TRPM1 inh: 9; PAX8 reporter: 104*; HIF-2a inh: -23

Results for CCS(=O)(=O)N[C@@H]1CC[C@@H](CC(=O)NCc2ccccn2)O[C@@H]1CO ?
PAX8 reporter: 13

Results for Cc1noc(C)c1NC(=O)N(C)C[C@@H]1OCCCC[C@@H](C)Oc2ccc(NC(=O)CCC(F)(F)F)cc2C(=O)N([C@H](C)CO)C[C@@H]1C ?
PAX8 reporter: -2

Results for Cc1ccc(S(=O)(=O)N(C)C[C@@H]2Oc3ccc(NS(=O)(=O)c4ccc(Cl)cc4)cc3CC(=O)N([C@@H](C)CO)C[C@H]2C)cc1 ?
PAX8 reporter: 2

Results for COc1cccc(S(=O)(=O)Nc2ccc3c(c2)[C@@H]2C[C@@H](CC(=O)NCc4ccc(Cl)cc4)O[C@@H](CO)[C@@H]2O3)c1 ?
Peg3 promoter: 13; Shn3 inh set2: -23; PAX8 reporter: 75*!; HIF-2a inh: 5

Results for COc1ccc(-c2ccc(C3[C@@H]4CN(C(=O)Nc5cccc(F)c5)C[C@H]3N4)cc2)cc1 (some centres undefined) ?
PAX8 reporter: 100*!

How did C[C@@H]1CN([C@H](C)CO)C(=O)c2cccc(NS(C)(=O)=O)c2O[C@H]1CN(C)C(=O)Nc1ccc(C(F)(F)F)cc1 do in these assays?
PAX8 reporter: -6
